From PubChem
Only some compounds are listed: those with a hit (about 28% of all), similar ones and a draw of the others.
CYP2C19 inhib = inhibitors of human CYP2C19. P33261. CYP2C19 Supersomes, luciferin-H EGE luminescence, 30 min. inhibition, % at 5 µM. actives 21% (n = 96,000). AID 778;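 active = CYP2C19 inhibition above a set limit at 5 µM in the primary screen, cut at about 50% in these data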;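 also: plate controls were negative control wells for no effect and 2.5 mM tranylcypromine positive control for full effect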
CYP2C9 inhib = human CYP2C9 inhibition. actives 20% (n = 96,000). CYP2C9 Supersomes, luciferin-H conversion, luminescence. AID 777. inhibition, % at 5 µM;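 active = blocking of liver enzyme CYP2C9 beyond about 50% at 5 µM, limit read from the data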
Target sequence (P11712 whole entry, looked up): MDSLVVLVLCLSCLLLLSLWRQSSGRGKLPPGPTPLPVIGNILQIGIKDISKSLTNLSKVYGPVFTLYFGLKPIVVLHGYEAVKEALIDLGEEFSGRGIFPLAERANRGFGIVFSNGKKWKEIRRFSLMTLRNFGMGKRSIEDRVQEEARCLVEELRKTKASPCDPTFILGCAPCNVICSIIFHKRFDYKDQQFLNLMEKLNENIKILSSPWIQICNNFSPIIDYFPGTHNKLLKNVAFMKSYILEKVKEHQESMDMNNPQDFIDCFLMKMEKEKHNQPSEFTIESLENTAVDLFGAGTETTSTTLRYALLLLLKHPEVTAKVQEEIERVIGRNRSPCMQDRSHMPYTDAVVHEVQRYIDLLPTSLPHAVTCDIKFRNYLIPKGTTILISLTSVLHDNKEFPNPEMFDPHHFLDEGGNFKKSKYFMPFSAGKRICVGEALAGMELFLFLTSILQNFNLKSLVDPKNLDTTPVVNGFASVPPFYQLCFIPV
PLK1 PBD inh = Plk1 (human) PBD binding inhibition; P53350; Plk1 PBD phosphopeptide binding, fluorescence polarization; inhibition, %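 (tested at about 20 µM)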; actives 0.13% (n = 97,000); AID 693; in the data active = inhibition above about 34%, passing the limit was not always enough
CYP2C9 activ = increases human cytochrome P450 2C9 activity | actives 1.4% (n = 96,000) | recombinant CYP2C9, luciferin-H conversion, luminescence; hits give high values; factor 1 = untreated enzyme, 0 = blocked | P11712 | AID 1024 | activation factor at 5 µM;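 active = activation factor of 2 or more for CYP2C9 at a 5 µM dose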;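 also: 0 = sulfaphenazole-blocked wells and 1 = vehicle-only wells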
CYP2C19 activ = increases human CYP2C19 enzyme activity. P33261. AID 1025. recombinant CYP2C19, luciferin-H EGE luminescence; hits give high values; 0 = fully inhibited enzyme, 1 = untreated enzyme. activation factor at 5 µM. 96,000 tested, under 10 active;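 active = activation factor of at least 2 at 5 µM in the primary screen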;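 also: 0 = wells with 2.5 mM tranylcypromine and 1 = vehicle-only wells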
PLK1 kinase inh = PLK1 (human) kinase inhibition. AID 619. actives 0.53% (n = 97,000). inhibition, % at 10 µM. P53350. recombinant PLK1 kinase, TR-FRET peptide phosphorylation;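 active = inhibition of 50% or more in the single-concentration screen; inactive = inhibition below 50%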;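 also: 0% = DMSO max control and 100% = H-89 dihydrochloride min control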
The depositor's hits bear a star; / = not tested or not shown.

SMILES	CYP2C19 inhib	CYP2C9 inhib	PLK1 PBD inh	CYP2C9 activ	CYP2C19 activ	PLK1 kinase inh
CS(=O)(=O)N1CCN(C2Cc3ccccc3C2)CC1	57*	8	-15	0.9	0.4	-6
CCN(CC)S(=O)(=O)c1ccc(S(=O)(=O)N2CCCC2C(=O)O)cc1 (stereo not drawn)	-1	-5	-23	1	1	-8
COc1ccccc1OCCOCCn1cnc2ccccc2c1=O	67*	-18	10	1.2	0.3	-1
N#CCC(CNc1ncc(C(F)(F)F)cc1Cl)OC(=O)c1c(F)cccc1F (stereo not drawn)	/	/	25	/	/	-5
CCOC(=O)C1CCCN(S(=O)(=O)c2ccc(Br)c(OC)c2)C1 (stereo not drawn)	71*	27	-16	0.7	0.3	0
O=C(CN1CCCN(S(=O)(=O)c2ccc(Br)cc2)CC1)Nc1ccc2c(c1)OCO2	/	/	-14	/	/	7
Cc1onc(-c2c(Cl)cccc2Cl)c1C(=O)NC(C)(C)CO	-13	7	-24	0.9	1.1	0
CC(=O)c1cccc(NC(=O)c2cc(-c3ccc(C)cc3)on2)c1	22	28	5	0.7	0.8	-17
NC(=O)c1ccccc1N/C=C/C(=O)c1ccccc1	74*	45	10	0.6	0.3	-8
CCOc1ccccc1NC(=O)CSc1nc2c(c(=O)n1C)SC(C)C2 (stereo not drawn)	16	61*	/	0.4	0.8	/
CC(C)C(C(=O)Nc1ccc(N2CCOCC2)cc1)N1C(=O)c2ccccc2C1=O (stereo not drawn)	23	16	3	0.8	0.8	-14
Cc1noc(C)c1S(=O)(=O)N(CC(=O)N1CCCCCC1)c1ccc(C(C)C)cc1	72*	77*	32	0.2	0.3	-10
COc1ccc(S(=O)(=O)N2CCOCC2)cc1Cl	59*	-234	-14	3.3*	0.4	-7
CCOC(=O)N1CCN(C(=O)CN(c2cc(C(F)(F)F)ccc2Cl)S(C)(=O)=O)CC1	54*	39	4	0.6	0.5	-21
CC(=O)C1=C(C)NC(SCC(N)=O)=C(C#N)C1c1cccs1 (stereo not drawn)	1	3	-5	1	1	-1
CN(C)S(=O)(=O)Nc1ccc(Br)cc1F	30	15	-5	0.8	0.7	-7
c1ccc2c(N3CCCCCC3)nc(-c3ccncc3)nc2c1	76*	80*	3	0.2	0.2	22
COc1ccc(N(CC(=O)NC2CCCC2)C(=O)Cn2nnc(-c3ccc(C)cc3)n2)cc1OC	1	6	12	0.9	1	-3
O=C(CSc1nc2ccccc2o1)Nc1nc2ccc(Br)cc2s1	94*	81*	10	0.2	0.1	1
COc1ccc(C2(CNC(=O)c3ccc(Br)o3)CCOCC2)cc1	26	31	-9	0.7	0.7	-13
COc1ccc(-n2c(=S)[nH]c3ccccc32)cc1	54*	-64	3	1.6	0.5	1
O=C(c1ccco1)N1CCN(C(=O)c2cc(-c3ccccc3)nc3ccccc23)CC1	-8	14	-40	0.9	1.1	-2
Cc1ccc(C)c2[nH]c(=O)c(CN(Cc3nnnn3C3CCCCC3)CC3CCCO3)cc12 (stereo not drawn)	93*	65*	-22	0.4	0.1	-13
Clc1ccc(C(c2nnnn2C2CCCC2)N2CCN(Cc3ccncc3)CC2)cc1 (stereo not drawn)	98*	90*	-14	0.1	0	-8
Cc1cccc(Cc2c(C)nc3c(C(=O)NCc4ccco4)cnn3c2C)c1	50*	56*	5	0.4	0.5	2
SMILES	CYP2C19 inhib	CYP2C9 inhib	PLK1 PBD inh	CYP2C9 activ	CYP2C19 activ	PLK1 kinase inh
Cc1nc(CCN2C(=O)c3ccccc3C2=O)cs1	70*	19	0	0.8	0.3	-2
C=CCc1cccc(Cl)c1OCCON1C(=O)CCC1=O	55*	21	-13	0.8	0.4	-7
CCOC(=O)c1c(-c2ccc(Cl)cc2)c(C#N)c(=O)n(N)c1N	16	-4	-4	1	0.8	-13
CC1CCc2sc3c(c2C1)c1ncnn1c(=O)n3CC(=O)c1ccc(Br)cc1 (stereo not drawn)	/	/	29	/	/	-11
c1ccc2sc(SN3CCOCC3)nc2c1	82*	18	/	0.8	0.2	/
COc1cccc(C(=O)N/N=C2\SCC(=O)N2Cc2ccc3c(c2)OCO3)c1	34	88*	-3	0.1	0.7	1
Cc1ccc(C(=O)Nc2cccc(C(=O)O)c2)cc1S(=O)(=O)N1CCOCC1	2	-12	-26	1.1	1	-37
CC1=CCC(C(=O)O)(C(=O)N/N=C/c2cccs2)C(c2ccc(F)cc2)C1 (stereo not drawn)	8	67*	13	0.3	0.9	-7
CCc1nnc(NC(=O)CSc2nnc(CSc3nc(C)cc(C)n3)n2CC)s1	/	/	17	/	/	-2
O=C1CN(C(=O)c2ccc(Br)o2)C(c2ccc(F)cc2)c2cc(Cl)ccc2N1 (stereo not drawn)	36	73*	-6	0.3	0.6	-4
CCOC(=O)c1c(-c2ccc(C)o2)csc1NC(=O)CN(C)CC(=O)Nc1ccc(C)cc1	69*	96*	2	0	0.3	11
COc1ccc(S(=O)(=O)N2CC(C)N(S(=O)(=O)c3ccc(OC)cc3)CC2C)cc1 (stereo not drawn)	30	0	/	1	0.7	/
O=C(COC(=O)Cc1ccc(S(=O)(=O)N2CCOCC2)s1)Nc1ccc2c(c1)OCO2	8	21	-7	0.8	0.9	-16
COCC(=O)N1CCN(c2ccc([N+](=O)[O-])cc2)CC1	26	3	-4	1	0.7	-8
COCCNC(=O)c1onc(CSc2ccc(C(C)C)cc2)c1C(=O)O	34	66*	-8	0.3	0.7	-21
Cc1nn(CC(O)c2ccccc2)c(C)c1Br (stereo not drawn)	42	-2	10	1	0.6	-9
O=C(OCCN1CCN(c2ncc(C(F)(F)F)cc2Cl)CC1)c1ccc(Cl)cc1	14	67*	14	0.3	0.9	-10
Cc1ccc(S(=O)(=O)N(C)c2ccc(C(=O)O)cc2)cc1	4	20	0	0.8	1	-7
O=C(Cn1cc2c(n1)CCCC2)NCCCN1CCN(c2ccccc2F)CC1	20	-7	15	1.1	0.8	-12
O=C(N/N=C\c1ccc(Cl)cc1Cl)c1sccc1-n1cccc1	33	51*	5	0.5	0.7	-12
COc1ccc(C)cc1NC(=O)c1nnn(Cc2cc(C)ccc2C)c1N	17	-142	17	2.4*	0.8	6
Cc1nc2ccccc2c(=O)n1/N=C/c1cn(-c2ccccc2)nc1-c1cccs1	80*	98*	-35	0	0.2	-4
Cc1cc(C)c(NC(=O)C(C)Sc2nc3ccc(N4C(=O)c5ccccc5C4=O)cc3s2)c(C)c1 (stereo not drawn)	15	14	-9	0.9	0.8	-6
CCOc1ccccc1NC(=O)c1ccc(S(=O)(=O)N2CCOCC2)cc1	4	-27	14	1.3	1	3
COc1ccccc1NC(=O)C1CCN(c2ncccn2)CC1	25	-75	-11	1.8	0.8	18
CC(=O)NC1(c2ccccc2)CCN(c2nc(C)cc(C)n2)CC1	93*	97*	/	0	0.1	/
COc1ccc(S(=O)(=O)Nc2nnc(CC(C)C)s2)cc1	-2	63*	6	0.4	1	0
